Compound activity deposited in PubChem BioAssay by National Center for Advancing Translational Sciences (NCATS).
Sampled rows, rich in hits. Any-hit rate of the full collection: about 19%.
VP16 counter: counter-screen for ROR gamma inhibitors: Gal4-VP16 reporter; Drosophila S2 Gal4-VP16 UAS-luciferase, luminescence, 20 h; Potency, µM (top dose mostly 53.6 µM), for the others: top-dose activity, negative = inhibition, hits mostly inhibitors; hit rate 3.5% among 310,000; AID 2546;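 note: Gal4-VP16 expression switched on by copper sulfate through the metallothionein promoter; nearly all actives have a fitted effect of over 50% in size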
TDP1 block: TDP1 (human) enzyme inhibition; Q9NUW8; recombinant TDP1, AlphaScreen DNA substrate cleavage; Potency, µM (titrated, usually from 130 µM), inactives show at the highest dose activity change, negative = inhibition, usual class: inhibitors; hit rate 0.28% among 350,000; note: nearly all actives have a fitted effect of over 40% in size
Target sequence (Q9NUW8 whole entry, looked up): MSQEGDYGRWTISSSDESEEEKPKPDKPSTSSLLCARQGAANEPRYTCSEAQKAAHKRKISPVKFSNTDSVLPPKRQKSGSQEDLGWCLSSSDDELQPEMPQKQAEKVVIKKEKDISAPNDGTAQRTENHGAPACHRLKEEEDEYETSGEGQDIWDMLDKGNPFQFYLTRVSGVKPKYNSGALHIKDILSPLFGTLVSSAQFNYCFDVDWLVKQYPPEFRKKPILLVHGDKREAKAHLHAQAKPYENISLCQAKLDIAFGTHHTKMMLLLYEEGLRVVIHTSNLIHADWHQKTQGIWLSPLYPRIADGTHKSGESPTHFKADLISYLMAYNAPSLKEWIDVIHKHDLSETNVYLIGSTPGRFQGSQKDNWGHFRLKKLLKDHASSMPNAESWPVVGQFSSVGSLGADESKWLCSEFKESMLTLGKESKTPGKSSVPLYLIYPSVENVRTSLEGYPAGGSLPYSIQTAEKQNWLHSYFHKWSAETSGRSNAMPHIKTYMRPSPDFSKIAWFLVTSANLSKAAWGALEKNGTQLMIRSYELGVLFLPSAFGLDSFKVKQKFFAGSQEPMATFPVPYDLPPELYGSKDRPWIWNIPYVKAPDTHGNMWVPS
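Tdp1 1 nM final; 15 min RT w/ cpd; substrate 15 nM, 5 min; beads 10 ug/ml, 10 min; AlphaScreen read. Neg ctrl: no enzyme.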
DT40 TDP1 CPT: DT40-hTDP1 cell growth loss with CPT; chicken DT40 Tdp1-/-;hTDP1 cells + 20 nM CPT, ATP luminescence, 48 h; hit rate 12% among 420,000; Potency, µM (doses to about 46.2 µM), without a hit: at the highest dose activity change, negative = growth inhibition, most hits filed as inhibitors; note: nearly all actives have a fitted effect of over 55% in size
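Chicken DT40 Tdp1-/- cells complemented with human TDP1, 400 cells/well, exposed to compounds plus 20 nM camptothecin for at least 48 h at 37 C; viability read as ATP content by CellTiter-Glo luminescence.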
TDP1 cell noCPT: qHTS for Inhibitors of human tyrosyl-DNA phosphodiesterase 1 (TDP1): qHTS in cells in absence of CPT; DT40 Tdp1-/- hTDP1 cells, no CPT, ATP luminescence, 48 h; Potency, µM (top dose mostly 46.2 µM), for inactives: top-dose activity change, negative = growth inhibition, actives largely listed as inhibitors; hit rate 15% among 420,000; AID 686978, 2013; note: nearly all actives have a fitted effect of over 55% in size
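Growth of hTDP1-complemented DT40 Tdp1-knockout cells is measured by ATP luminescence after at least 48 hr compound exposure at 37 °C, with DMSO substituting for the 20 nM CPT used in the parallel screen.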
RORgamma inh: blocks mouse ROR gamma transcriptional activity; hit rate 5.4% among 310,000; P51450; AID 2551; Drosophila S2 Gal4-RORgamma UAS-luciferase reporter, 20 h; Potency, µM (top dose mostly 53.6 µM), for inactives: at the highest dose activity change, negative = inhibition, most hits filed as inhibitors; note: nearly all actives have a fitted effect of over 60% in size
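A Gal4/UAS one-hybrid system in insect cells: metallothionein-promoter Gal4–ROR gamma fusion plus Photinus luciferase reporter. Copper sulfate 700 uM final, 20 hr ambient incubation, luminescent detection after 10 min with reagent.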
* hit, by the source's call; ? = inconclusive; / = no result shown; [ ] = another dose, or the depositor's remark. Calls come from the whole dose curve; as a rule, active = well fitted curve in the direction sought with a large enough effect; inconclusive = small, poorly fitted or top-dose-only effect, or another doubt; inactive = no such curve, though single readings can be large; an effect the other way counts as inactive or inconclusive. % is set by controls: 0 for no effect and ±100 for the full control effect; potency is the fitted concentration of half-maximal effect.

SMILES	VP16 counter	TDP1 block	DT40 TDP1 CPT	TDP1 cell noCPT	RORgamma inh
O=c1c2ccccc2[nH]c(=S)n1CCCN1CCN(C2CCCCC2)CC1	/	5.6%	16.6%	-16.0%	23.7%[0.365 µM]
CCC(C)C(=O)Nc1nc(C)c(-c2csc(Nc3cc(Cl)ccc3OC)n2)s1 (centres undefined)	?	2.9%	14.6µM*	10.3µM*	?
COc1ccc(N2C(c3ccsc3)=Cc3cc4c(cc3C2c2c[nH]c3ccccc23)OCO4)cc1 (centres undefined)	/	/	?	23.1µM*	/
O=C(CCc1ccccc1)NNC(=O)CCc1ccccc1	-11.6%	4.0%	-1.2%	-5.1%	-6.5%
CCCCCNC1=CC(=O)CC(c2ccccc2)C1 (centres undefined)	-4.3%	2.0%	?	18.4µM*	1.0%
CC1=C(c2ccccc2)C=NNCC1=O	/	/	-10.9%	-10.6%	/
CCOc1cc(CNc2ccccc2)cc(Br)c1OCc1ccc(F)cc1	-1.1%	5.7%	?	?	23.6%
CCC(=O)Nc1ccc2c(c1)C(=O)N(C1CCCCC1)C2=O	2.0%	4.3%	?	?	?
O=c1cc(N2CCCCC2)c(-c2ccccc2)nn1Cc1ccc(Cl)cc1Cl	-20.9%	1.1%	?	18.4µM*	13.0%
NC(=O)CCS(=O)(=O)CCN1CCN(S(=O)(=O)c2ccc3c(c2)CCC3)CC1	/	2.3%	7.9%	5.2%	/
Fc1ccc(-c2cn(-c3ccccc3)c3[n+]2CCS3)cc1	-3.2%	/	?	23.1µM*	-2.2%
COc1ccccc1NC(=O)c1ccc2c(O)c(S(=O)(=O)c3ccccc3)c(=O)[nH]c2c1	-5.4%	6.1%	-5.4%	12.5%	-18.8%
CC(C)Cc1nn2c(=O)cc(COC(=O)c3ccccc3NC(=O)C3CCCCC3)nc2s1	/	1.2%	8.0%	-3.2%	/
NC(=O)C1CCN(c2ccc3c(c2)S(=O)(=O)c2ccccc2C3=O)CC1	/	/	?	-3.1%	/
CSc1ccc(CN2CCC2(C)C(=O)Nc2cccc(Oc3ccccc3)c2)cc1 (centres undefined)	/	/	18.4µM*	14.6µM*	/
O=C(Nc1ccncc1)c1ccc2c(c1)C(=O)N(C1CCCCC1)C2=O	11.2µM*	/	18.4µM*	23.1µM*	?
NC(=O)CCCn1c(C(=O)c2cc(Cl)c(N)c(Cl)c2)c2ccc(C(F)(F)F)cc2[n+]1[O-]	/	5.1%	?	18.4µM*	/
Cc1[nH]c(C)c(S(=O)(=O)NCc2ccc(OC(C)C)cc2)c1C(=O)N1CCCC1	-1.5%	0.9%	-23.3%	-2.2%	0.5%
COc1ccc(CCNC(=O)CSc2n[nH]c(N)n2)cc1	-3.5%	/	-13.0%	0.4%	-14.5%
Cc1ccc2c(c1)[C@@H]1CN(C)CC[C@@H]1N2S(=O)(=O)c1ccc([N+](=O)[O-])cc1	-11.9%	-6.7%	?	-28.2%	-6.3%
O=C(CNC(=O)c1ccc2ccccc2c1)NC1CCCCC1	/	-0.1%	-12.4%	-21.0%	/
CC(=NO)C1CCC2C3CCC4CC(=NO)CCC4(C)C3C(C)(O)CC12C (centres undefined)	/	/	?	14.6µM*	/
Cc1cc(C)c2c(c1)/C(=N/NS(=O)(=O)c1ccccc1)CCC2	-3.1%	0.0%	-4.9%	?	?
O=C(C1CCCCC1)N1C[C@H](n2cc(-c3ccc(F)cc3)nn2)[C@@H](O)C[C@@H]1c1ccc(Cl)cc1	/	/	?	16.4µM*	/
CC(C)c1nc(N2CCCC2)c(C#N)c2c1CCCC2	6.5%	0.0%	-10.5%	9.9%	-2.3%
COc1ccc2c(c1)OC[C@H]1[C@H]2N2C(=O)CN(C)C(=O)[C@@]2(C)[C@H]1c1ccccc1	/	-13.3%	?	-18.1%	/
CC(C)Oc1cccc(C(=O)NC(=S)Nc2ccccc2)c1	5.01µM*	5.3%	?	?	?
COC(=O)c1ccc2nc(-c3ccc(C#N)cc3)c(Cc3ccsc3)n2c1	/	/	?	23.1µM*	/
